This passage reports ETS1 binding intensity results from the supplement of paper PMC10681739.

In the experiment the target is T1, ETS1 (UniProt P14921).
T1 sequence: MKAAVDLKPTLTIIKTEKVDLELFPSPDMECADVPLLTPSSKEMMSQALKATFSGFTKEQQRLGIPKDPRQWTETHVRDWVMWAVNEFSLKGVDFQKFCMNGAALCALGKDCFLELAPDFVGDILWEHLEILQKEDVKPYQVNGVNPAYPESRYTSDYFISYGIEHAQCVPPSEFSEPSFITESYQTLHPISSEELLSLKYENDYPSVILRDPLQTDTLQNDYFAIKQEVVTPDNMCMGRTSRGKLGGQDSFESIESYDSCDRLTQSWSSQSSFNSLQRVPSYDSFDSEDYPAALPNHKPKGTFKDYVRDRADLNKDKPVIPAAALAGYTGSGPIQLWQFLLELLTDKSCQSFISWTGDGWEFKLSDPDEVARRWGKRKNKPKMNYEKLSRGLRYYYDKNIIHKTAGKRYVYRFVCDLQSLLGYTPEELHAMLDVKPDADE
The experiment is described as follows: ETS1 binding intensity (PBM fluorescence), ETS1 alone (arbitrary fluorescence units); higher = stronger binding. Conditions: ETS1 concentration 1 nM; RUNX1 concentration 0 nM. On the procedure: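 Cooperative genomic-context PBM: 36-bp genomic probes with neighbouring ETS1 and RUNX1 sites, double-stranded on Agilent 4x180k arrays. Full-length recombinant human ETS1 (1 nM) was incubated alone or with RUNX1 (25 nM) and detected with anti-ETS1 antibody plus Alexa488 secondary. Value is the median fluorescence intensity over 4 replicate spots; the ETS1+RUNX1 data were normalised to the ETS1-only data using probes without RUNX1 sites. The 36-bp variable region sits on the array probe with constant linker/primer flanks that are not printed.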
Consider AAAACAACTTCCTTCCCCTCTCTCTCCACCACAGTC, for which the ETS1 binding intensity worked out at 554.
AGTAGAGGAGGAAGTTAAATGTGGTTTTCTGGGTGG yielded an ETS1 binding intensity of 864.
For GGACTGCGTTTCCGGACACTGCGGGTGCCGGTAGCC the value was 1290.
In turn, CCGCTTCCTTAGAGGTTAAGTGGTGGTGGTTCAGTT yielded an ETS1 binding intensity of 473.
For TAGCCGTACGGAAATGTTTGTGGTTCTCTGCATCTA the value was 647.
To GCAGAACCAGAAACAGGATGTGGGTTCCCCTTTAAG belongs 7390; to TGGTTAAGCAGTGCAGGATGTGGGCTGCACTGCTAA, 2590; to TAAATAGGAAGTCAGAGTTTACTGCCGAACCCACAG, 616.
As for GCAGGAAGACTAACACAAAACCATCAAACCACTCTG, the ETS1 binding intensity was 511.
To TTCTGGACATGCTTCCTGTGGCTTCTCTCCTGCGCT belongs 845.
For ACTGAAAACAGCACAGGATGTGGTCTGCCAGGTGCC the value was 4270; for GCCACTTCCTGGAAAACAGTAATTACCACACGTCTC, 464; for CTGGCTACAGGAAAAACAAAGTCAAACCACAGCACT, 473.
For GGCGGATGGGGAGAAGAGAGTGGCTGTGGTCTCTGG, the ETS1 binding intensity was found to be 371.
To CTGGTAGAAAAGGAAGCAGGTTGTGGTGAGCATTTA belongs 837.
For AGAGCGAGGAGGACTTCCTGCGGCAGGTCGGCGTGA the value was 635; for CCGCCCACTTCCGTGTGGCCGCCGATTGGTTTTGCC, 491.
For CTTCAGGGGTGGGGCTTCCTGCCGCAGAGCCGCCTT the value was 543; for AACTTCCTCCGCGCGGGGCCACTGCTACCACAAAGG, 373; for GCCCGCGGCTCCGGAAGCGGCTGCGGCCCCGACCGG, 3000.
AGCACTTCCGTTTGGGCAGGGCTGCGGGCCGGAGGG displayed an ETS1 binding intensity of 911.
For TGTCCACCTCTACGGAAGTGCGCCGCAGTCCGCCAG the value was 1620; for CCACCACTCTAAGCAGGATGCGGTGCGACCCAAGAG, 1390; for TATTCAGGCTTCCGGGTGATGTTTGTGGCCACCCGG, 3800.
The sequence CAGAGGCCCGGCCTCTTCCGCCACAACTCCGGCCCG yielded an ETS1 binding intensity of 492.
For GAACACGGAAACACTGAGCTTTTACTTTGACCACAC the value was 572; for TGCTTCCGGCGGGCGCTTGCTCCCCGCGGTCCGCAC, 657.
To CCTCCCTGAGGGGGAAGTGGTTTTTGAGTCTGAGTC belongs 579.
For CAACTGACCGGACAGAACACAGCCACAAAACACGAG the value was 512; for CATTTCAGTCCAGGATGTGGGTGCACACACCGCTTC, 1610.
In turn, CCCTTCCGCGTGGGTTGCACCTGCTAACCACAGAGC displayed an ETS1 binding intensity of 329.
For TTTCCACTTCCTGTTCTACTTGTGGCTACTGACTCA the value was 2530; for GGGGAACGGAAGCTGCTGTCGTTACTGGCGGTTGTA, 1510.
To GCCCCTAAACCGGATGCGGCAGCCACCGCGGACCCC belongs 9010.
For CTACCCTCCCTCTTCCTGTGGTTTCTCAAACATGTC the value was 729; for GAGCAGGAAGCACCCCCAGCACAGGCCTGCGGTGAG, 438.
In turn, GAAATCCATCACGGATGTGGGCTTTTTGCTCTCATT came in with an ETS1 binding intensity of 1490.
To TAGCATGTGAGCTTCCTGTGGGTTTGTGCAGCCCCA belongs 616.
For the sequence AGCGTTGTCTTCCGGCCTCAACCACTCAGCGACCGG, the ETS1 binding intensity came out at 14400.
With GGACCGGTGTCTGGCGGATGCGGTCGTGAAGATAGG, the ETS1 binding intensity was found to be 1200.
